According to PubChem BioAssay AID651813 (National Center for Advancing Translational Sciences (NCATS), 2012):
About 1,100 (52%) of roughly 2,100 compounds were called active. Not shown: some 27% with an inconclusive outcome. So high a share suggests a set chosen from earlier hits. Some of the results follow. Unmarked numbers belong to inactive results. Calls follow the shape of the dose curve; as a rule, active = well fitted inhibition curve with a large enough effect; inconclusive = small, poorly fitted or top-dose-only effect; inactive = no such curve, though single readings can be large or run the other way.

These compounds were tested against DNA dC->dU-editing enzyme APOBEC-3G (Homo sapiens) (UniProt Q9HC16) (assay: qHTS for inhibitors of Vif-A3G interactions: Cherry picks counterscreen). Details: HeLa A3G-eYFP + Vif (tagged APOBEC3G with the HIV-1 protein that degrades it), eYFP fluorescence, 24 h.
How it was run: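 Readout is eYFP fluorescence (488 nm excitation, 500-530 nm emission) measured on Acumen Explorer after 24 h compound exposure, several concentrations, at 37 deg C. Cells: HeLa stably co-expressing Vif and C-terminally eYFP-tagged A3G; MG132 positive control.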
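Also: hits raise yellow fluorescence by blocking Vif-driven A3G-eYFP degradation; nearly all actives have a fitted effect of over 70% in size.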
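For max response in this document: max response given as percent of control signal.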
Potency is read from the fitted curve at half-maximal effect.

Chain of DNA dC->dU-editing enzyme APOBEC-3G (Homo sapiens) (Q9HC16 whole entry, looked up): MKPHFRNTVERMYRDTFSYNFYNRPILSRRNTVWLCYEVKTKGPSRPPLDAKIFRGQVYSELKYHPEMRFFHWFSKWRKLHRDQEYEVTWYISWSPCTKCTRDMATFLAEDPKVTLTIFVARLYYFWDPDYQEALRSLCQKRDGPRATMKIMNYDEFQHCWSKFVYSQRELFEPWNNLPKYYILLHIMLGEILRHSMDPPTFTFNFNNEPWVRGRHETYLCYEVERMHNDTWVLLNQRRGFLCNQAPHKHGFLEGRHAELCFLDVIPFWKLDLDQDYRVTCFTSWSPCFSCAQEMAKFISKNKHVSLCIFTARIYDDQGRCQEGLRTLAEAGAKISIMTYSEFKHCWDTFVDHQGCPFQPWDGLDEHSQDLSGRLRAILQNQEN

Structure (SMILES)	Potency	max response
COc1ccc(NC(=O)c2c(Cl)n(C)c3ccccc23)cc1	14 µM (active)	
CCOC(=O)N1CCN(c2c(NCc3ccc(F)cc3)c(=O)c2=O)CC1	14 µM (active)	
Cc1cccc(C)c1OCCNC(=O)C(=O)NCc1ccco1	2.8 µM (active)	
COc1cc(OC)cc(C(=O)N2CC(=O)Nc3ccccc32)c1	3.53 µM (active)	
O=C(N/N=C/c1ccc2c(c1)OCO2)c1cc(-c2ccncc2)nc2ccccc12	5.59 µM (active)	
COc1ccc(-c2nnc(NC(=O)c3ccc([N+](=O)[O-])o3)o2)c(OC)c1		-27.9%
COc1ccccc1-c1cc(C(=O)NN)[nH]n1		14.5%
CC(=O)Nc1ccc(-c2ccnc3c2CC(C(=O)Nc2cccc(N(C)C)c2)O3)cc1 (configuration not stated)	9.94 µM (active)	
COc1cc(/C=C(/C#N)c2nc3ccccc3[nH]2)ccc1OC(=O)c1ccco1		51.6%
COc1cc2c(cc1OC)C(C)N(C(=O)c1cc(C)on1)CC2 (configuration not stated)	0.704 µM (active)	
Cc1c(Cl)cccc1-c1ccc(/C=C(\C#N)c2nc3ccccc3[nH]2)o1	10.3 µM (active)	
CC[n+]1c(/C=C/Nc2ccccc2)oc2ccc(OC)cc21	14.6 µM (active)	
COCCNC(=S)N/N=C(\C)c1ccc(OC(F)F)cc1		-0.557%
CC(=O)Nc1ccc(-c2ccnc3c2CC(C(=O)NCc2ccccc2)O3)cc1 (configuration not stated)	0.444 µM (active)	
CC1CCN(c2ccc3c(c2)S(=O)(=O)c2cccc(C(=O)NCc4cccc(F)c4)c2C3=O)CC1	14 µM (active)	
Cc1c(CCCl)c(Cl)n2c(nc3ccccc32)c1C#N	9.94 µM (active)	
COc1ccc(N(C)S(=O)(=O)c2cccc3cccnc23)c(OC)c1	14 µM (active)	
Cc1cc(N)cc(C)c1-c1c(Br)cc(N)cc1Br	8.86 µM (active)	
CCC(=O)Nc1nc2ccc(NC(=O)c3cc(OC)c(OC)c(OC)c3)cc2s1		-0.685%
CC(/C=N/NC(=O)c1cccc(F)c1)=C\c1ccccc1	9.94 µM (active)	
COc1cccc(C(=O)c2sc3nc(-c4ccccc4)cc(C(F)(F)F)c3c2N)c1	0.92 µM (active)	
Cc1[nH]c2ccccc2c1/C=C/C(=O)c1ccccc1	18.4 µM (active)	
COc1cccc(N2CC(O)=C(c3nc4ccccc4s3)C2=N)c1	7.9 µM (active)	
O=C1C=CC(O)(c2cc(=O)c3c(O)cc(O)cc3o2)C=C1	7.9 µM (active)	

Structure (SMILES)	Potency	max response
Cc1cc(N2CCCC2)ccc1/C=C1\NC(=S)N(C)C1=O	1.64 µM (active)	
Oc1ccc(C=NNC(=S)Nc2ccc(F)cc2)c(O)c1		-25.9%
O=[N+]([O-])c1ccc(N=Nc2ccc(O)c3ccccc23)cc1	11.2 µM (active)	
CCCNc1c(F)c(F)c2c(C)c3ccccc3nc2c1F	12.5 µM (active)	
O=C(NCc1ccccc1)C1Cc2c(-c3cccc(F)c3)ccnc2O1 (configuration not stated)	1.4 µM (active)	
CCOC(=O)CN1C(=O)S/C(=C/c2ccc(N3CCCCC3)o2)C1=O		55%
COc1c(-c2ccc(O)c(O)c2)oc2cc(O)cc(O)c2c1=O	7.9 µM (active)	
COCCCNC(=S)N/N=C/c1ccc(OC)cc1		-8.47%
O=[N+]([O-])c1ccc(/C=C/C2=NN(c3ccccc3)C(c3ccco3)C2)o1 (configuration not stated)	2.31 µM (active)	
O=C(NCc1ccco1)c1cccc2c1C(=O)c1ccc(N3CCC(Cc4ccccc4)CC3)cc1S2(=O)=O	23.1 µM (active)	
COc1ccc(S(=O)(=O)N2CCN(C(=O)c3ccc([N+](=O)[O-])o3)CC2)cc1		-0.426%
COc1ccc(C2=NOC(C(=O)NCc3ccc(F)cc3)C2)cc1OC (configuration not stated)	1.12 µM (active)	
COc1cc2c(cc1OC)C1=CC(=O)C(=O)N1C(C)(C)C2	14 µM (active)	
Cc1cc(C)cc(NC(=O)/C=C/c2ccc([N+](=O)[O-])s2)c1	13 µM (active)	
O=c1[nH]c2ccccc2n2c(=S)[nH]nc12		-15.5%
C[C@H](O)[C@@H]1CN2CCc3c([nH]c4ccccc34)[C@@H]2C[C@@H]1N(C)C(=O)c1ccco1	12.5 µM (active)	
COc1cc(/C=C(\C#N)c2nc3ccccc3s2)ccc1OCC(=O)Nc1ccccc1	15.8 µM (active)	
CSc1cccc(NC(=O)c2cc3c(COC(C)=O)cnc(C)c3oc2=O)c1		2.84%
Cc1[nH]c2ccccc2c1/C=N/Nc1ccc([N+](=O)[O-])cc1	8.2 µM (active)	
COc1ccc2nc3ccccc3nc2c1NC(=O)c1ccc(Br)cc1	14.6 µM (active)	
Cc1cc(C)cc(NC(=S)NC(=O)C2CC2)c1		-14.6%
O=S(=O)(Nc1nc2ccccc2nc1OCC(F)(F)F)c1cccs1		-0.0016%
Cc1ccc2nc(/C(C#N)=C/c3ccc(-c4ccccc4C(=O)O)o3)[nH]c2c1		43.5%
